In all, about 320,000 compounds went through this assay and about 2,100 (0.66%) were called active. Roughly 53% stayed inconclusive and do not appear here. The call rests on the fitted dose curve; in most records, active means well fitted inhibition curve with a large enough effect in the signal ratio, with a control signal flat (not every such curve was filed as active); inconclusive means small, poorly fitted or top-dose-only effect, or effect the other way, or a change in a side signal; inactive means flat fitted curve, though single readings scatter; the % refers to the signal ratio. The entries come from a sample that favours actives as a whole.
Assay: qHTS Assay for Lipid Storage Modulators in Drosophila S3 Cells;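 on cell number change: cells counted by Cell Tracker Red CMTPX staining in the red channel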; on lipid storage change, negative = inhibition: on the % scale 0 is the no-effect control and ±100 the full control effect
Conditions: BODIPY lipid droplet fluorescence, 18-24 h, cells fed with added oleic acid; cell number change: measured here: cell count max response; series mostly up to 46.1 µM; lipid storage change, negative = inhibition: at the top concentration
Outline: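 Drosophila S3 cells got compounds at several concentrations plus oleic acid (400 uM solution). Laser-scanning cytometry with 488 nm excitation read lipid droplets at 500-530 nm and cells at 575-640 nm. Percent activity was relative to 20 uM Triacsin C.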
Potency means the concentration at half of the fitted maximal effect.

Row | SMILES | outcome | lipid storage change, negative = inhibition | cell number change [%] | Potency
1 | CCCNC(=O)CN(C)S(=O)(=O)c1ccc(F)cc1 |  | -19.4% (inactive) | -1.04 | 
2 | COc1cc(C(=O)OCC(=O)Nc2cccc(S(=O)(=O)N3CCOCC3)c2)ccc1OCC(C)C | inactive |  | 0.792 | 
3 | O=C(CN(C(=O)c1ccc(Cl)cc1)N1C(=O)C2C3C=CC(C3)C2C1=O)c1cccs1 (configuration not stated) |  | 5.92% [at 9.22 µM] (inactive) | -8.51 | 
4 | CN(C)C(=O)C(OC(=O)c1ccc2c(c1)CCCC2)c1ccccc1 (configuration not stated) |  |  | 15.3 | 0.58 µM (active)
5 | Cc1cc(=O)n2nc(N3CCCC(C(=O)NCc4ccccc4C)C3)sc2n1 (configuration not stated) |  | -13.4% (inactive) | 0.288 | 
6 | CC(C)(C)c1ccc(C(=O)CCC(=O)NCc2ccccc2)cc1 |  |  | 6.25 | 14.6 µM (active)
7 | O=C(NCCCn1ccnc1)C(=O)NCC1OCCN1S(=O)(=O)c1ccc(Br)cc1 (configuration not stated) |  | 5.76% (inactive) | -6.41 | 
8 | OCCN(CCO)c1nc(-c2ccccc2)nc2c1oc1ccccc12 |  | -0.413% (inactive) | -3.98 | 
9 | COc1ccccc1N=C1NC(=O)/C(=C/c2ccc(N(C)C)cc2)S1 |  |  | -21.8 | 10.3 µM (active)
10 | CCS(=O)(=O)c1ccc2c(c1)NC(=O)C(CCO)O2 (configuration not stated) | inactive |  | 7.6 | 
11 | CCN(CC)C1CCS(=O)(=O)C1 (configuration not stated) |  | 15.6% (inactive) | 22.1 | 
12 | O=C(NC12CC3CC(CC(C3)C1)C2)c1cnccn1 |  | -13.2% (inactive) | 3.24 | 
13 | N#C/C(=C\c1cccnc1)C(=O)Nc1ccccc1 | inactive |  | -2.7 | 
14 | Cc1ccc(NC(=O)c2cc(=O)[nH]c3ccc(S(=O)(=O)N4CCOCC4)cc23)nc1 |  | 11.8% [at 0.0737 µM] (inactive) | -6.73 | 
15 | COc1cccc(NC2=NC3(CCCCC3)N=C(N)N2)c1 |  |  | 5.89 | 6.51 µM (active)
16 | COc1ccc(OC)c(CCNC(=O)CCCc2nnc3n(C)c(=O)c4sccc4n23)c1 |  |  | -24.6 | 7.31 µM (active)
17 | CN1c2ccsc2C(O)=C(C(=S)Nc2ccccc2)S1(=O)=O |  |  | 15.4 | 18.4 µM (active)
18 | Cc1cccc(N2C(=O)c3ccc(C(=O)Nc4c[nH]c(=O)[nH]c4=O)cc3C2=O)c1 |  | 2.68% (inactive) | -0.423 | 
19 | CC(C)CCN1CC(C(=O)NC(C)C)CC1=O (configuration not stated) |  | 1.74% (inactive) | -5.32 | 
20 | Cc1nnc(NC(=O)Cn2nc(C)c3ccccc3c2=O)s1 |  | 3.77% (inactive) | 9.11 | 
21 | O=C(CN1C(=O)COc2ccccc21)Nc1ccc2c(c1)OCCO2 | inactive |  | 3.43 | 

Row | SMILES | outcome | lipid storage change, negative = inhibition | cell number change [%] | Potency
22 | Cc1cc(Cl)c(Cl)cc1S(=O)(=O)NCCCn1ccnc1 |  |  | -5.8 | 6.51 µM (active)
23 | COc1ccccc1CNC(=O)COC(=O)c1cc(C)oc1C | inactive |  | 0.0455 | 
24 | CCNC(=S)N1CCN(c2ccccn2)CC1 |  | 9.69% (inactive) | 12.6 | 
25 | COc1cccc(NC(=O)Cn2nnc(C(=O)Nc3ccccc3)c2N)c1 |  | 6.84% (inactive) | -18.5 | 
26 | COc1cccc(NC(=S)Nc2cc(C(=O)O)ccc2N2CC3CC(C2)c2cccc(=O)n2C3)c1 (configuration not stated) |  | -0.148% (inactive) | -20.1 | 
27 | NC(=O)c1ccccc1OCc1cccc2ccccc12 | inactive |  |  | 
28 | CCSc1nc(=S)n(CC)c(C)c1C(C)=O |  | -7.91% (inactive) | 11 | 
29 | O=C(O)Cc1sc(Nc2cccc3ccccc23)nc1-c1ccc(F)cc1 |  | -9.11% (inactive) | 12.9 | 
30 | Clc1ccc(CSc2ccc(-c3ccco3)nn2)cc1 |  | 0.428% (inactive) |  | 
31 | CC(C)(C)NC(=O)Cn1ccc(=N)c2ccccc21 |  | 0.397% (inactive) | -1.29 | 
32 | C[C@H](NC(=O)c1nc[nH]c1C(=O)N[C@@H](Cc1ccccc1)C(=O)OC(C)(C)C)C(=O)OC(C)(C)C |  | 16% (inactive) | 1.8 | 
33 | O=C(Nc1cccc2ccccc12)c1cccc(F)c1 | inactive |  | -3.54 | 
34 | O=C1CC(c2ccccc2)CC(=NCCO)/C1=C(\O)CCCN1C(=O)c2ccccc2C1=O (configuration not stated) |  | -0.796% (inactive) | -9.46 | 
35 | CC(C)NC(=O)C(c1ccc(F)cc1)N(C(=O)CCC(=O)Nc1ccccn1)c1cccc(F)c1 (configuration not stated) |  | 24.5% (inactive) | 7.14 | 
36 | COc1ccccc1-c1nn(-c2ccccc2)cc1C(=O)N1CCc2ccccc2C1 |  |  | -17.2 | 2.06 µM (active)
37 | O=C(CN1CCCCC1)N1CCCc2ccccc21 | inactive |  | 7.83 | 
38 | CCOC(=O)c1c2c3c(cccc3n(C)c1=O)C(=O)c1ccccc1-2 |  |  | -24.8 | 13 µM (active)
39 | Cc1cc(O)c(C(C)C)cc1NC1=NS(=O)(=O)c2ccccc21 | inactive |  | -1.35 | 
40 | Cc1ccc(C(=O)NCCn2cc(SCC(=O)Nc3cc(C)on3)c3ccccc32)cc1 |  | -4.46% (inactive) |  | 
41 | Cn1cc(CN2CCCC(CNC(=O)c3ccc4c(c3)OCO4)C2)c2ccccc21 (configuration not stated) |  | 13.4% (inactive) | -1.43 | 
42 | O=C(CNC(=O)c1ccco1)N=Nc1c(O)[nH]c2ccc(Br)cc12 | inactive |  | -9.17 | 

Row | SMILES | outcome | lipid storage change, negative = inhibition | cell number change [%] | Potency
43 | Cc1ccc(C(=O)C[n+]2cccc(C(N)=O)c2)cc1 |  | -6.48% (inactive) | 8.69 | 
44 | COc1ccccc1N(C)S(=O)(=O)c1ccc(C(=O)O)cc1 |  | -19.5% (inactive) | -4.33 | 
45 | COC(=O)Cn1c(=O)cnc2ccccc21 |  |  | 11.6 | 16.4 µM (active)
46 | CN(C)c1nc(N(C)C)nc(N2CCCCC2)n1 |  | 21% (inactive) | 10.3 | 
47 | Cc1ccc(S(=O)(=O)N2CCc3c2cc([N+](=O)[O-])cc3[N+](=O)[O-])cc1 |  | 9.86% (inactive) | 25.6 | 
48 | CC(NC(=O)CN(C1CCCCC1)S(C)(=O)=O)c1ccccc1 (configuration not stated) | inactive |  | -4.99 | 
49 | Cc1ccc(-n2ncc3c(SCc4ccccc4)ncnc32)cc1 |  | -1.89% (inactive) | 8.14 | 
50 | COc1ccc(-c2cc(CNC(=O)CN3CCN(C)CC3)on2)cc1 |  |  | -114 | 4.11 µM (active)
51 | Cc1cc(C(F)(F)F)n2ncc(C(=O)O)c2n1 |  |  |  | 14.6 µM (active)
52 | CC(=O)Nc1ccc(C(=O)/C=C/c2ccco2)cc1 |  | 9.95% (inactive) | -0.499 | 
53 | O=C(Cn1cnc2c(cnn2-c2ccccc2)c1=O)Nc1cc(S(=O)(=O)N2CCOCC2)ccc1Cl |  |  | -7.78 | 25.9 µM (active)
54 | COc1ccc(S(=O)(=O)NCC(=O)NCc2cc(=O)n(C)c(=O)n2C)cc1C |  | -0.472% (inactive) | 10.1 | 
55 | Cc1ccc(NC2CCCN(C(=O)c3ccoc3)C2)cc1C (configuration not stated) |  | -3.71% (inactive) | -11.9 | 
56 | COc1cccc(NC(=O)C2C3C=CC4(O3)C2C(=O)N(CCCN2CCCCC2)C4C(=O)NC2CCCCC2)c1 (configuration not stated) | inactive |  | 1.59 | 
57 | Cc1ccc(NC(=O)c2c(C)nn(-c3ccccc3)c2Cl)c(C)c1 |  | 1.17% (inactive) | -13.2 | 
58 | COc1ccc(NS(=O)(=O)c2ccc(N3CC(O)=C(c4ccccc4)C3=N)cc2)cc1 |  | 12.1% (inactive) | 18.3 | 
59 | O=C(COC(=O)c1ccc(S(=O)(=O)NCc2ccco2)cc1)NC1CCCCC1 |  | 6.47% (inactive) | 0.997 | 
60 | CCOC(=O)COc1ccccc1C(=O)c1cnn(-c2ccccc2)c1 |  | 8.31% (inactive) | 3.88 | 
61 | O=C(NC(Cc1ccccc1)C(=O)O)/C(=C/c1ccc(Cl)cc1)NC(=O)c1ccccc1 (configuration not stated) | inactive |  | 1.96 | 
62 | CCOC(=O)C1=C(CN2CCSCC2)NC(=O)NC1c1cccc([N+](=O)[O-])c1 (configuration not stated) |  | 7.96% (inactive) | -8.36 | 
63 | CCOC(=O)c1[nH]c(C)c(C(=O)NC2CCCCCC2)c1C |  | 0.0369% (inactive) | -7.97 | 

From PubChem BioAssay AID2685 (National Center for Advancing Translational Sciences (NCATS), 2010)
